# Screening data from PubChem.
# SKKanGAS inh = S. pyogenes SKKanGAS growth inhibitors in kanamycin, primary screen, streptokinase expression inhibitor project, SKKanGAS strain, BacTiter-Glo luminescence; 6 h; inhibition, % at 7.5 µM; 300,000 compounds, 1.3% hits; AID 1662, 2009;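 active means mean replicate score, as percent of positive control median, at least 50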;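 further: strain carries kanamycin resistance gene driven by streptokinase promoter and grows in 40 µg/ml kanamycin; loss of luminescence reflects streptokinase promoter inhibition or plain growth inhibition; 0% = median of DMSO wells and 100% = positive control at its reference dose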
# TIM10 inh = growth inhibitors of isogenic TIM10 control yeast, primary screen, counter-screen for tim10-1 yeast inhibitor project, luminescence, uHTS | AID 463195, 2010 | inhibition, % at 10 µM | 330,000 compounds, 1.4% hits | S. cerevisiae TIM10 strain growth, BacTiter-Glo luminescence, 24 h;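 active means inhibition of 40% or more at the single tested concentration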;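 further: wild-type TIM10 isogenic control strain grown at permissive 25 °C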
# PfHsp90 yeast 2 = growth inhibition of PfHsp90-expressing yeast, primary screen, antimalarial PfHsp90 inhibitor project, S. cerevisiae, BacTiter-Glo luminescence, single point, set 2 | BacTiter-Glo ATP, 48 h; yeast lacking PDR1 and PDR3 efflux regulators | inhibition, % at 9.4 µM | 310,000 compounds, 0.32% hits;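 active means every replicate shows inhibition above about 80%, whatever the replicate mean, limit read from the data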;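 further: 0% = DMSO neutral controls and 100% = 20 µM radicicol positive controls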
# V-ATPase pH = regulators of yeast V-ATPase proton pumping, primary screen, pHLuorin cytosolic pH fluorescence; S. cerevisiae; response, % at 10 µM; 350,000 compounds, 0.37% hits; in the data active means response mostly above about 7.3%, no sharp cut-off; inactive means mostly below about 5.4%; further: actives read high
# tim23-1 inh = growth inhibitors of tim23-1 mutant yeast, primary screen, luminescence, uHTS; S. cerevisiae tim23-1 growth, BacTiter-Glo luminescence, 24 h; inhibition, % at 20 µM; 330,000 compounds, 1.3% hits;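 active means growth inhibition of the mutant yeast at or above 50%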;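 further: temperature-sensitive mutant grown at 25 °C; plate controls were DMSO-treated mutant yeast for no effect and medium wells lacking yeast for full effect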
# tim10-1 inh = growth inhibitors of tim10-1 mutant yeast, primary screen, luminescence, uHTS; S. cerevisiae tim10-1 ts strain growth, BacTiter-Glo, 24 h; inhibition, % at 20 µM; 330,000 compounds, 2.2% hits; AID 463190, 2010;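 active means inhibition of at least 40%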;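 further: mutant grown at 25 °C; 0% = DMSO wells with yeast and 100% = wells holding no yeast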
# tim10-1 confirm = growth inhibitors of tim10-1 mutant yeast, confirmation, single concentration, luminescence, S. cerevisiae. shares compounds with tim10-1 inh. S. cerevisiae tim10-1 ts strain growth, BacTiter-Glo, 24 h. inhibition, % at 20 µM. 7,400 compounds, 56% hits. AID 463213, 2010;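 active means inhibition of yeast growth at or above a set limit in either of two repeat tests at 20 µM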;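 further: tim10-1 mutant grown at permissive 25 °C to find synthetic lethal compounds; 0% = DMSO yeast wells and 100% = medium wells without yeast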
# tim10 confirm = growth inhibitors of wild-type TIM10 yeast, confirmation, counter-screen for tim10-1 synthetic lethality project, single concentration, luminescence, S. cerevisiae | inhibition, % at 10 µM | 4,600 compounds, 63% hits | AID 463215, 2010 | shares compounds with TIM10 inh | S. cerevisiae tim10 strain growth, BacTiter-Glo luminescence, 24 h;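 active means inhibition of yeast growth at or above a set limit in either of two replicates at 10 µM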;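 further: this counterscreen used the strain with wild-type TIM10; 0% = yeast with DMSO and 100% = medium wells lacking yeast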
# tim23-1 confirm = tim23-1 mutant yeast growth inhibitors, confirmation, luminescence, single concentration; shares compounds with tim23-1 inh; S. cerevisiae tim23-1 growth, BacTiter-Glo luminescence, 24 h; inhibition, % at 20 µM; 4,400 compounds, 83% hits;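 active means inhibition above about 39% in either of two replicate wells at 20 µM, limit read from the data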;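 further: temperature-sensitive tim23-1 mutant grown at 25 °C; 0% = DMSO wells with yeast and 100% = medium wells without yeast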
# * hit, by the source's call; ? = inconclusive; . = no result shown. Shown are actives, neighbours in structure and some others; about 4.6% of the full set was active somewhere.
SMILES,SKKanGAS inh,TIM10 inh,PfHsp90 yeast 2,V-ATPase pH,tim23-1 inh,tim10-1 inh,tim10-1 confirm,tim10 confirm,tim23-1 confirm
NS(=O)(=O)c1ccc(CNS(=O)(=O)c2ccc3c(c2)OCCO3)cc1,-3,6,-9,-4,2,-7,.,.,.
CCOc1ccc(/C=C/[N+](=O)[O-])c2ccccc12,3,65*,-61,5,73*,51*,-9,55*,-108
Cc1cc(O)c2c(c1)CC1C3CCC4CC(=O)CCC4(C)C3CC(=O)C21C (stereo not drawn),.,.,-29,2,.,.,.,.,.
FC(F)(F)c1nnc2ccc(N3CCCCCC3)nn12,.,18,-5,-3,50*,41*,25,.,33
CCN(CC)c1nc(OCCNC(=O)Nc2ccccc2)nc(N(CC)CC)n1,5,27,-9,5,62*,42*,35*,.,50*
CCc1[nH]nc2c1C(c1ccc(Br)s1)C(C#N)=C(N)O2 (stereo not drawn),.,75*,13,1,82*,85*,83*,-22,80*
N/C(=N\OC(=O)c1ccccc1Cl)c1ccc(Cl)cc1,8,79*,.,1,81*,53*,37*,82*,72*
O=C(Cn1cc(Cl)c([N+](=O)[O-])n1)NCCC1=CCCCC1,10,-3,21,-3,10,24,.,.,.
COc1cccc(C(=O)Nc2ccc(Cl)c(C(F)(F)F)c2)c1,8,61*,57,-3,68*,64*,57*,50*,75*
Cn1c(N2CCCC2)nc2c1c(=O)n(Cc1ccc(Cl)cc1)c(=O)n2C,10,56*,9,-2,53*,55*,40*,35*,60*
CC1CCN(C(=O)C(=O)Nc2sc3c(c2C(N)=O)CC(C)(C)OC3)CC1,-1,-4,2,1,4,10,.,.,.
Oc1c(I)cc(I)c2cccnc12,92*,53*,109*,2,69*,71*,65*,76*,56*
COCCCNS(=O)(=O)c1ccc2c(c1)OCCO2,5,-3,1,0,-4,11,.,.,.
COc1cc(/C=C2/CC/C(=C/c3ccc(O)c(OC)c3)C2=O)ccc1O,?,13,-5,-1,3,-13,.,.,.
CCCOc1ccc2c(c1)C(=NN=C(N)N)c1cc(OCCC)ccc1-2,12,32,0,4,62*,76*,38*,.,33
CC(C)CCNC(=S)Nc1ccc([N+](=O)[O-])cc1,2,52*,14,-2,60*,74*,67*,-40,56*
CCC1(c2ccc(F)cc2)NC(=O)N(CC(=O)Nc2cc(C)on2)C1=O (stereo not drawn),.,3,10,-1,7,8,.,.,.
NC(=S)NNC(=O)COc1ccccc1O,-8,16,-4,1,14,13,.,.,.
CC(C)(CNC(=O)c1cccc(S(=O)(=O)N2CCCCC2)c1)N1CCOCC1,.,.,.,0,.,.,.,.,.
CCN(CC)c1nc(-c2ccccn2)nc(-c2ccccc2)c1C#N,37,60*,-73,-1,58*,58*,51*,65*,53*
Cc1cc(C)nc(NC(=O)c2c(F)c(F)c(F)c(C(=O)Nc3cc(C)cc(C)n3)c2F)c1,3,16,.,0,24,-54,.,.,.
